# Pf growth 96h = Primary qHTS for delayed death inhibitors of the malarial parasite plastid, 96 hour incubation; P. falciparum luciferase reporter growth, 96 h; Potency, µM (highest dose often 28.7 µM), for the others: top-dose activity change, negative = inhibition, actives largely listed as inhibitors; 320,000 compounds, 6.9% hits; also: potency is read from the fitted curve at half-maximal effect
#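 Two-generation exposure (96 h) targets delayed-death phenotype. Reporter parasites carrying integrated firefly luciferase, in red cells at 2% hematocrit and 0.05% parasitemia final, kept at 37 C, 5% CO2; luminescence loss indicates inhibition.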
# HCMV inh = qHTS Assay for inhibitors of the human cytomegalovirus (HCMV) | 410,000 compounds, 4.5% hits | HFF cells, HCMV-luciferase reporter, 72 h; hits give low values | activity change, negative = inhibition, % at 57.5 µM; in the data active = activity change below about -60%; inconclusive = no clear call, values can overlap the other calls; inactive = above about -39%
#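 HFF cells seeded 16 h at 37C, treated with compounds, infected with luciferase-reporter HCMV at MOI 1 PFU/cell; luciferase read at 72 h post infection, normalized to buffer-only and Salinomycin controls.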
# Pf growth 48h = Primary qHTS for delayed death inhibitors of the malarial parasite plastid, 48 hour incubation. Potency, µM (series often up to 28.7 µM), inactives show at the highest dose activity change, negative = inhibition, most hits filed as inhibitors. P. falciparum luciferase growth in erythrocytes, 48 h. 310,000 compounds, 5.9% hits; also: potency is read from the fitted curve at half-maximal effect
#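 In quantitative HTS format, infected erythrocytes bearing luciferase-reporter parasites were treated for a single generation at 37 C. Luminescence after adding detection reagent served as the growth measure.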
# HCV inh = qHTS Assay for Inhibitors of Hepatitis C Virus (HCV). Potency, µM (top dose mostly 41.8 µM), for the others: at the top dose activity change, negative = inhibition, actives largely listed as inhibitors. AID 651820, 2012. 340,000 compounds, 3.4% hits. Huh7.5.1 HCVcc-Cre infection, luciferase reporter, 44 h; also: potency is read from the fitted curve at half-maximal effect
#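 Infectious HCV cell culture screen: compound-treated cells (1,000/well, pre-plated 4 h) are infected with HCVcc-Cre at roughly 0.5 moi and grown 44 h. Infection is quantified by luciferase signal after 15 min substrate incubation at room temperature.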
# The depositor's hits bear a star; ? = inconclusive; / = not tested or not shown. Only some compounds are listed: those with a hit (about 13% of all), similar ones and a draw of the others. Unless noted, calls follow the shape of the dose curve; as a rule, active = well fitted inhibition curve with a large enough effect; inconclusive = small, poorly fitted or top-dose-only effect, or another doubt; inactive = no such curve, though single readings can be large or run the other way. % is scaled to controls: 0 for no effect and ±100 for the full control effect.
SMILES,Pf growth 96h,HCMV inh,Pf growth 48h,HCV inh
COC(=O)c1ccc(C)c(NC(=O)c2nn(C)c(=O)c3ccccc23)c1,13.1µM*,-8.4,?,-4.3%
CCOC(=O)c1c(NC(=O)COc2ccccc2OCC)sc2c1CC(C)(C)NC2(C)C,11.7µM*,/,?,?
CCOc1ccccc1C(=O)N[C@H](C(=O)OCc1cc(=O)oc2cc(C)ccc12)C(C)C,?,-22.6,?,10µM*
O=C(CCn1cnnn1)NC1CCCN(Cc2ccccc2F)C1 (stereo unspecified),13.1µM*,21.6,10.0%,/
O=C(Cn1cccc1C(=O)c1ccccc1)NCCCc1ccccc1,?,-33.1,9.9%,-11.3%
O=C(Nc1cc([N+](=O)[O-])ccc1F)c1cccs1,23.3%,-22.8,25.8%,-2.5%
Cc1ccc(N2CC(NC(=O)C3CCCC3)CC2=O)cc1C (stereo unspecified),/,-11.4,/,/
CN1CCC(NC(=O)c2cc(-c3cccc(Br)c3)nc3ccccc23)CC1,-10.7%,-29.7,13.1µM*,11.2µM*
Clc1cccc(Nc2ncnc3c2cnn3-c2ccccc2)c1,?,-32.1,-69.2%,11.2µM*
O=C(N/N=C/c1nn(-c2ccccc2)cc1-c1ccc(Cl)cc1)c1ccncc1,?,/,2.08µM*,/
COc1ccc(-n2c(-c3ccco3)nc3c(cnn3-c3ccc(C)cc3)c2=O)cc1,?,-4.9,?,?
O=C(NC1CC2CCCC(C1)N2S(=O)(=O)c1ccccc1)c1ccco1 (stereo unspecified),9.7%,-13.9,?,2.6%
COc1cc2c(cc1OC)C(C)N(C(=O)c1cccc([N+](=O)[O-])c1)CC2 (stereo unspecified),0.522µM*,-74.2*,-8.0%,-28.0%
Cc1ccc(/C(N)=N/OC(=O)c2ccc3c(c2)OCO3)cc1,5.86µM*,90.8,?,?
COc1ccc(NC(=O)CCS(=O)(=O)c2ccc(Cl)cc2)cc1,-0.1%,13.9,6.8%,?
CCOc1cccc(NC(=O)C2CC(=O)N(C)C(=Nc3ccc(F)cc3)S2)c1 (stereo unspecified),/,-11.5,/,/
CN1CCN(c2ccccc2NC(=O)c2ccccc2F)CC1,?,2.3,-7.8%,-8.7%
CCCCNc1oc(-c2cccs2)nc1S(=O)(=O)c1ccccc1,?,?,/,10µM*
O=C(NC1CCN(S(=O)(=O)c2cccc(F)c2)CC1)c1ccc(F)cc1,10.4µM*,-30.0,?,8.7%
C=CCn1c(CCNC(=O)c2ccc(Cl)c(Cl)c2)nnc1SCCOc1ccc(OC)cc1,?,-5.0,?,10µM*
COC(=O)c1ccc(Oc2cc(C)nc(NCc3ccccc3)n2)cc1,10.4µM*,-18.4,?,-27.8%
Cc1cccc(-c2nc3scc(CCNS(=O)(=O)c4ccc5c(c4)OCCO5)n3n2)c1,/,4.6,/,/
O=C(Nc1cccnc1)Nc1cccc(F)c1,?,-30.8,6.1%,18.5%
C/C(=N\NC(=O)c1ccccc1)c1ccccc1F,408.2%,6.5,423.7%,12.5%
COc1ccc(CCN(C)C2CCCN(S(=O)(=O)c3ccccc3F)C2)cc1OC (stereo unspecified),13.1µM*,4.8,?,-3.6%
SMILES,Pf growth 96h,HCMV inh,Pf growth 48h,HCV inh
COc1ccc(-n2nc(C(=O)N3CCCC(C)C3)c3c4ccccc4n(C)c3c2=O)cc1Cl (stereo unspecified),/,-27.5,/,/
COc1cc(/C=C2\CC(C(C)(C)C)C/C(=C\c3cc(OC)c(OC)c(OC)c3)C2=O)cc(OC)c1OC (stereo unspecified),?,-97.9*,?,2.51µM*
Cc1ccc(C)c(NC(=O)CCCn2nc(C)c3sc4ccccc4c3c2=O)c1,/,19.8,/,/
CCOC(=O)C(=CNc1nc(-c2ccccc2)c(C(=O)Nc2ccc(-c3ccccc3)cc2)s1)C(=O)OCC,14.7µM*,-32.9,?,-0.1%
Cc1ccsc1/C=N/Nc1ncc(Cl)cc1Cl,-101.2%,?,/,12.6µM*
CCOC(=O)c1ccc(NC(=O)CC2Sc3ccc(C(F)(F)F)cc3NC2=O)cc1 (stereo unspecified),/,-65.4*,/,/
c1ccc(-c2csc3ncnc(N4CCN(Cc5ccc6c(c5)OCO6)CC4)c23)cc1,?,?,13.1µM*,?
CCOc1ccc(NC(=O)CSc2nc3nc4c(cc3c(=O)n2CC)COC(C)(C)C4)cc1,?,-26.6,?,3.16µM*
COc1ccccc1N1CCN(/N=C/c2ccc([N+](=O)[O-])cc2)CC1,10.4µM*,59.6,33.9%,11.2µM*
CC(=O)/C(C#N)=C1\NC(=O)C(Cc2cc(Cl)ccc2Cl)S1 (stereo unspecified),-25.9%,-89.2*,?,-7.6%
Cc1c(CCC(=O)NCCc2ccc(Cl)cc2)c(=O)oc2c(C)c(O)ccc12,/,-7.5,/,/
O=C(N/N=C\c1ccc(-c2ccccc2[N+](=O)[O-])o1)C1COc2ccccc2O1 (stereo unspecified),?,?,-17.0%,1.8%
COc1ccc(CNC(=O)C(C)n2ccc3cc(S(=O)(=O)N4CCCCCC4)ccc32)cc1 (stereo unspecified),?,-9.0,?,6.31µM*
Cc1c(Cl)c([N+](=O)[O-])nn1CC(=O)N1CCN(C23CC4CC(CC(C4)C2)C3)CC1,2.0%,?,11.7µM*,?
CCOc1ccc(Br)cc1S(=O)(=O)N1CCC(C(N)=O)CC1,1.1%,-64.2*,-14.6%,26.3%
Cc1ccc(NC(=O)c2cc3c(s2)CCC3)cc1S(=O)(=O)N1CCOCC1,/,-65.0*,?,7.94µM*
COc1ccc(CNC(=O)c2c(C)nc3ccccn23)cc1,?,-39.2,-10.6%,?
COc1cccc(OC)c1C(=O)Nc1c(C)n(C)n(-c2ccccc2)c1=O,10.4µM*,-15.1,5.2%,13.2%
CCOc1ccc(NC(=O)c2cc(C3CC3)nc3c2cnn3C(C)C)cc1OC,13.1µM*,-16.4,11.7µM*,10µM*
COc1cc(OC)c(C2CC(=O)N3CN(c4ccccc4)CSC3=C2C#N)cc1OC (stereo unspecified),?,19.8,36.6%,0.9%
COC(=O)C1=NNC2C(=O)N(C3CCCCC3)C(=O)C12 (stereo unspecified),3.29µM*,-26.0,15.2%,9.1%
COc1ccc(O)c(C(=O)c2cnn(C(=O)c3cc(C)oc3C)c2)c1,16.8%,-19.9,22.2%,14.3%
CCOC(=O)N1CCN(c2nc(-c3ccccc3)c3cc(C)ccc3n2)CC1,?,-26.8,10.4µM*,?
CCc1ccc(CN2C(=O)c3ccccc3C2C(=O)NCCc2ccc(OC)c(OC)c2)cc1 (stereo unspecified),/,-31.1,/,/
COc1ccc(OC)c(-c2cc(C(=O)N3CCN(c4ncccn4)CC3)c3ccccc3n2)c1,?,97.6,?,?
COc1ccc(OC)c(S(=O)(=O)ON2C(=O)c3ccccc3C2=O)c1,2.94µM*,-29.0,41.8%,-17.1%
COc1ccccc1NC(=O)N1CCOc2ccccc21,/,-10.9,/,/
COc1ccc2nc(N/C(N)=N/C(=S)Nc3ccccc3)nc(C)c2c1,2.5%,-30.6,?,11.2µM*
CN(C)c1ccc(-c2noc(C3CC(=O)N(c4ccc5c(c4)OCCO5)C3)n2)cc1 (stereo unspecified),/,5.5,/,/

# Bioassay records (PubChem)
